Only some compounds are listed: those with a hit (about 8.3% of all), similar ones and a draw of the others.
Marburg entry inh – inhibitors of Marburg virus binding or cell entry. Marburg virus pseudotyped entry inhibition, cell reporter. Potency, µM (series often up to 37.8 µM), for inactives: at the highest dose activity change, negative = inhibition, most hits filed as inhibitors. hit rate 1.8% among 300,000; calls by dose curve; tested in HEK293 cells; note: potency is the fitted concentration of half-maximal effect
HCV inhibitor – blocks hepatitis C virus; Huh7.5.1 HCVcc-Cre infection, luciferase reporter, 44 h; Potency, µM (titrated, usually from 41.8 µM), without a hit: top-dose activity change, negative = inhibition, hits mostly inhibitors; hit rate 3.4% among 340,000; note: potency is the fitted concentration of half-maximal effect
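Compounds are dispensed onto cells plated 4 h earlier at 1,000 per well, with HCVcc-Cre virus (about 0.5 moi) added next. Following 44 h of culture, luminescent signal is measured for 15 sec after 15 min with substrate at room temperature.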
FBPA Giardia inh – blocks Giardia fructose-bisphosphate aldolase activity | A8B2U2 | purified Giardia FBPA | Potency, µM (doses to about 59.6 µM), for inactives: at the highest dose activity, negative = inhibition, actives largely listed as inhibitors | hit rate 0.71% among 290,000 | AID 2451; note: potency is the fitted concentration of half-maximal effect; nearly all actives have a fitted effect of over 55% in size
Target sequence (A8B2U2 whole entry, looked up): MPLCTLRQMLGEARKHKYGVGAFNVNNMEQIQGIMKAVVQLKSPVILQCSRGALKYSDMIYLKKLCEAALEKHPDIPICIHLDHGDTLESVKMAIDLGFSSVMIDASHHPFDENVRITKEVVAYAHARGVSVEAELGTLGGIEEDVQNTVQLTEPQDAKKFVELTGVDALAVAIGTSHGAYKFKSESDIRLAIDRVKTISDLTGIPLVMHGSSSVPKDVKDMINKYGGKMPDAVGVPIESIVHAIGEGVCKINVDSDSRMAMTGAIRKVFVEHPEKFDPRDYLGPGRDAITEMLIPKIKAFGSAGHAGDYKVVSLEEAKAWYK
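40 nM FBPA preincubated 10 min at RT with compound (up to 57.5 uM final), then substrate plus GAPDH/TPI/NAD/arsenate coupling and diaphorase/resazurin added. Fluorescence read after 20 min at RT, 525/598 nm.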
FMDV inh – foot and mouth disease virus antiviral activity | FMDV antiviral cell-based qHTS | Potency, µM (series often up to 57.9 µM), without a hit: top-dose activity change, negative = inhibition, hits mostly inhibitors | hit rate 1.2% among 410,000 | AID 1159524; calls by dose curve; tested in HEK293T cells; note: read-out not given here; potency is the fitted concentration of half-maximal effect; nearly all actives have a fitted effect of over 45% in size
LASV entry inh – Lassa virus entry inhibition. Potency, µM (series often up to 37.9 µM), inactives show top-dose activity change, negative = inhibition, actives largely listed as inhibitors. AID 540256. hit rate 1.2% among 300,000. Lassa virus pseudotype entry inhibition, cell reporter; calls by dose curve; tested in HEK293 cells; note: potency is the fitted concentration of half-maximal effect; nearly all actives have a fitted effect of over 50% in size
HCMV inh – human cytomegalovirus inhibition; hit rate 4.5% among 410,000; AID 1259415; HFF cells, HCMV-luciferase reporter, 72 h; hits give low values; activity change, negative = inhibition, % at 57.5 µM; in the data active = activity change below about -60%; inconclusive = no clear call, values can overlap the other calls; inactive = above about -39%
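Two compound doses tested in HFFs infected with HCMV-luciferase, MOI 1 PFU/cell, 72 h at 37C. Lysate luminescence read with OneGlo; data normalized against buffer-only and 10uM Salinomycin inhibitor controls.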
The depositor's hits bear a star; ? = inconclusive; . = no result given; [ ] = remark or other dose. Unless noted, calls come from the whole dose curve; as a rule, active = well fitted curve in the direction sought with a large enough effect; inconclusive = small, poorly fitted or top-dose-only effect, or another doubt; inactive = no such curve, though single readings can be large; an effect the other way counts as inactive or inconclusive. % is set by controls: 0 for no effect and ±100 for the full control effect.

SMILES	Marburg entry inh	HCV inhibitor	FBPA Giardia inh	FMDV inh	LASV entry inh	HCMV inh
O=C(N/N=C/c1ccccn1)c1cc(-c2ccc(Br)cc2)nc2ccccc12	?	?	-22.2%	-12.4%	?	-99.6*
O=C(c1ccc(COc2ccc(Cl)cc2)o1)N1N=C(C(F)F)CC1(O)C(F)F (centres undefined)	-30.5%	?	0.2%	?	-16.2%	-70.0*
COC(=O)C1=C(C)N(C)C(=NCc2cc(OC)c(OC)c(OC)c2)NC1c1cccc(Cl)c1 (centres undefined)	.	.	.	.	.	-6.5
O=C(NCCN1CCOCC1)c1cc(Sc2ccccc2Cl)nc2ccccc12	-31.0%	?	0.4%	.	-28.6%	-60.9*
S=C(NNc1ccnc2cc(Cl)ccc12)Nc1ccc(Cl)cc1Cl	.	5.62µM*	-6.2%	?	.	0.0
Cc1sc2nc(SCC(=O)Nc3cccc(C(=O)O)c3)[nH]c(=O)c2c1C	13.4%	-13.7%	.	-19.6%	4.1%	19.4
COc1ccc(CC(=O)Nc2nc3c(s2)CCCC3)cc1	2.51µM*	.	.	17.3%	3.98µM*	-37.0
COC(=O)CC=C[C@@H](C)[C@@H](Cc1ccccc1Br)OC	-3.5%[14.2 µM]	.	.	.	0.1%[14.3 µM]	.
CCC(C)S(=O)(=O)c1oc(-c2ccc(F)cc2)nc1S(=O)(=O)c1ccc(F)cc1 (centres undefined)	?	.	.	?	?	-100.2*
Cc1ccc(CNC(=O)c2c(C)oc3nc(C)nc(N4CCOCC4)c23)cc1	.	.	.	-6.5%	15.7%[46.1 µM]	57.3
Cc1cc(/C=N\NC(=O)c2cccs2)c(C)n1-c1ccc2ncccc2c1	?	?	-11.6%	-29.2%	10µM*	38.5
FC(F)(F)c1cccc(Cc2noc(CN3CCC(c4ccncc4)CC3)n2)c1	?	?	-1.5%	-4.2%	?	-80.2*
Oc1ccccc1-c1nc(NC2CCCC2)c2ccccc2n1	.	?	?	-29.4%	.	28.0
C=C(C)CC(C)(C)C	.	.	2.4%	.	.	.
O=C(NCC1CCN(Cc2ccc(Cl)cc2)CC1)C1CCCN(c2ncnc3c2nc2n3CCCCC2)C1 (centres undefined)	.	?	.	10µM*	.	-78.6*
C=CC[n+]1c(-c2ccc(OCC)cc2)csc1NNC(=O)Nc1ccccc1	-7.1%	7.08µM*	-0.1%	.	?	-87.9*
CC(=O)Nc1ccc(S(=O)(=O)N2CCc3c(Cl)cccc3C2)cc1	.	?	3.3%	-2.9%	.	-66.6*
CCOc1ccc(C(c2c(O)cc(C)n(Cc3ccco3)c2=O)N2CCN(C)CC2)cc1 (centres undefined)	.	.	.	-16.0%	?	20.6
CCN(CC)CCNC(=O)c1cc2c(=O)n(CC)c3ccccc3c2s1	-15.8%[46.1 µM]	?	15.8%	2.1%	3.4%[46.1 µM]	38.8
COC(=O)C1=C(N)OC2=C(C(=O)CCC2)C1c1cccs1 (centres undefined)	25.3%	13.0%	-27.5%	-17.7%	7.3%	10.8
CC(C)[C@@H]1CC[C@@H](C)C[C@@H]1P(=O)(c1ccccc1)c1ccccc1	-29.8%	.	.	.	7.5%	.
Cc1ccc(S(=O)(=O)/N=C2\C=C(Nc3ccc(O)cc3)C(=O)c3ccccc32)cc1	?	6.31µM*	.	10µM*	2.82µM*	.
COCCN1C(=O)C2=C(C1=O)C1N(C)c3ccccc3[C@@]13C[C@@H](CO)N=C3N2 (some centres undefined)	24.5%[14.2 µM]	.	.	.	.	.
CC(=O)NCCNc1nc2c(-c3ccc(C)cc3)nnn2c2ccccc12	12.9%[46.1 µM]	.	.	-28.7%	11.2%[46.1 µM]	52.6
CC(=O)Nc1cc(C(=O)N2CCN(C(=O)c3ccco3)CC2)cc2ncn(CCc3ccccn3)c12	.	.	.	-10.1%	.	.
Cc1ccc(-c2c[n+](Cc3cccc(Cl)c3)c3n2CCC3)cc1	?	-26.4%	-2.6%	?	?	-86.5*

Compound activity from PubChem BioAssay.
